Source: PubChem BioAssay (National Center for Advancing Translational Sciences (NCATS))
NPC1 promoter act – activates the NPC1 promoter; Huh7 NPC1 promoter luciferase reporter, 24 h; Potency, µM (titrated, usually from 9.22 µM), inactives show top-dose activation, actives largely listed as activators; hit rate 2.4% among 320,000; AID 485313; further: % of control where 0% means no effect; nearly all actives have a fitted effect of over 60% in size
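Cells: Huh7 expressing luciferase under the NPC1 promoter, 1500/well. Seeded 2 h, compound added, incubated 24 h at 37 °C. Luciferase reagent, 10 min ambient, then luminescence.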
p53 reactivator – re-activators of mutant p53; hit rate 0.063% among 320,000; Potency, µM (doses to about 92.2 µM), for inactives: at the top dose activity change, positive = activation, most hits filed as activators; AID 504706; H1299 p53-A138V BP100-luciferase reporter, luminescence, 24 h; further: % of control where 0% means no effect; nearly all actives have a fitted effect of over 45% in size
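H1299 (p53-null), stable ts p53-A138V + BP100-Luc; 1000 cells/well, Opti-MEM/10% FBS; cpd 4 pt, 1:5; 24 h, 37 deg C, 5% CO2; detection reagent 10 min RT; luminescence.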
FLuc counter – counter-screen for miR-21 project: firefly luciferase inhibitors or activators; P08659; purified FLuc, Km substrates, luminescence inhibition; Potency, µM (highest dose often 57.5 µM), for the others: top-dose activity change, negative = inhibition, hits mostly inhibitors; hit rate 6.9% among 360,000;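 further: plate controls were vehicle for no effect and reference inhibitor for full effect; nearly all actives have a fitted effect of over 55% in size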
Target sequence (P08659 whole entry, looked up): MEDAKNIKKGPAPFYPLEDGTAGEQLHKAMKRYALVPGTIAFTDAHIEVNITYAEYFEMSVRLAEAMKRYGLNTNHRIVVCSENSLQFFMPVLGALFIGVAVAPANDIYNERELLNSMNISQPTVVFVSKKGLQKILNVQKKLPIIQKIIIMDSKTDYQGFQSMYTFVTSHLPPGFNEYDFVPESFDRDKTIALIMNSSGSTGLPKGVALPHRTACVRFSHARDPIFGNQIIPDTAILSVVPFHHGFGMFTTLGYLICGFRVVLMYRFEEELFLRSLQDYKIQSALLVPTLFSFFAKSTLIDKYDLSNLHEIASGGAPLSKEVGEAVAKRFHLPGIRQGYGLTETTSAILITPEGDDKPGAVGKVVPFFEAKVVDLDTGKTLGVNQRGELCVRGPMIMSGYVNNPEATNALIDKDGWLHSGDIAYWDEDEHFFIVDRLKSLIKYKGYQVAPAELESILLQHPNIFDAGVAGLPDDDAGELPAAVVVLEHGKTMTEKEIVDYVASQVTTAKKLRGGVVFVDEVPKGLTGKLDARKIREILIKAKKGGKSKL
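Biochemical qHTS of compounds, final roughly 60 µM downward over six points, against 10 nM purified firefly luciferase using Km concentrations of substrates (10 uM D-luciferin, 10 uM ATP) in Tris acetate pH 7.5 buffer; luminescence output.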
SMN2 splice enh – increases expression of the SMN2 splice variant. AID 1458. HEK293 SMN2-luciferase splicing reporter, luminescence, 30-36 h. hit rate 2.8% among 210,000. Potency, µM (highest dose often 46.1 µM), for the others: at the top dose activity change, positive = activation, usual class: activators; further: % of control where 0% means no effect; nearly all actives have a fitted effect of over 55% in size
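HEK293 cells carry an SMN2 minigene-luciferase reporter in which exon 7 inclusion puts luciferase in frame. Cells were seeded at 2000 cells/well, attached for 10-12 hours, then exposed to compounds for 30-36 hours at 37C before ONE-Glo luminescence.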
ELG1 genotoxic – inducers of genotoxicity in HEK293T ELG1-luciferase cells. AID 504466. Potency, µM (highest dose often 46 µM), inactives show top-dose activity change, positive = activation, actives largely listed as activators. HEK293T ELG1-luciferase reporter, luminescence, 16 h. hit rate 1.3% among 330,000; further: % of control where 0% means no effect; nearly all actives have a fitted effect of over 60% in size
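DMSO vehicle served as control against compound-treated ELG1-luciferase HEK293T cells; exposure lasted 16 hr at 37 °C and 5% CO2, followed by ONE-Glo luminescence detection after 30 min.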
Rab9 promoter act – Rab9 promoter activation. Huh7 Rab9 promoter-luciferase reporter, luminescence, 24 h. Potency, µM (top dose mostly 9.22 µM), without a hit: at the highest dose activation, negative = inhibition, hits mostly activators. hit rate 2.8% among 320,000; further: % of control where 0% means no effect; nearly all actives have a fitted effect of over 60% in size
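Stable Rab9-luc Huh7, 1500 cells/well, 2 h settle; cmpd in DMSO, 24 h, 37 °C/5% CO2; luciferase reagent 10 min RT; luminescence.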
An asterisk follows results filed as active; ? = inconclusive; . = not tested or not shown; [ ] = remark or other dose. Only some compounds are listed: those with a hit (about 7.3% of all), similar ones and a draw of the others. The call rests on the fitted dose curve; in most records, active means well fitted curve in the direction sought with a large enough effect; inconclusive means small, poorly fitted or top-dose-only effect, or another doubt; inactive means no such curve, though single readings can be large; an effect the other way counts as inactive or inconclusive. Potency means the concentration at half of the fitted maximal effect.

SMILES	NPC1 promoter act	p53 reactivator	FLuc counter	SMN2 splice enh	ELG1 genotoxic	Rab9 promoter act
COc1cc(/C=C/[N+](=O)[O-])ccc1O	-6%	-23%	?	?	-18%	1%
c1ccc2c(c1)OC[C@@H](C1=NCCN1)O2	.	.	.	-5%[20.6 µM]	.	.
O=C(Cc1ccccc1)OCC(=O)c1ccccc1	-4%	10%	6.7µM*	.	-2%	0%
O=C(C1CCN(c2nc3ccc(Br)cc3s2)CC1)N1CCC2(CC1)OCCO2	-2%	?	13µM*	-77%	?	-12%
C[C@@H]1CC[C@@H]2N(C1)C[C@H]1[C@@](O)([C@H](O)C[C@]3(O)[C@H]4CC[C@H]5[C@]6(O)O[C@]4(C[C@]13O)[C@@]5(C)CC[C@@H]6O)[C@@]2(C)O	.	.	.	-7%[9.22 µM]	.	.
O=C(Oc1ccccc1)N1CCC2(CCN(Cc3nccs3)CC2)CC1	.	.	.	-40%	.	.
Cc1nn(C(C)(C)C)c(C)c1/C=N/OC(=O)Nc1ccc(Cl)cc1	-38%	-11%	0.095µM*	.	-3%	-39%
CCc1ccc2nc(N3CCC(C(=O)N4CCC5(CC4)OCCO5)CC3)sc2c1	0%	13%	9.5µM*	-83%	?	12%
O=C(O)CCn1cc(C=C2C(=O)NC(=S)NC2=O)c(-c2ccccc2)n1	3%	-3%	24µM*	11%	2%	5%
CN(C)c1ccc(/C=C2/C(=N\O)C3CCN2CC3)cc1	?	10%	19µM*	.	?	2.8µM*
C[C@H]1C2C=C[C@H]1[C@@H](C(=O)O)[C@@H]2c1c2ccc(=O)c(O)c-2oc2c(O)c(O)ccc12	.	.	.	-3%[9.22 µM]	.	.
CCN1CCN(c2nc3ccccc3s2)CC1	2.2µM*	8%	11µM*	11µM*	?	2µM*
CCCCCn1c(=O)c(C(=O)Nc2nc3ccccc3[nH]2)c(O)c2ccccc21	-4%	1%	1%	.	-7%	-7%
CC(C)c1c(CN(C)[C@@H](C)Cc2ccccc2)n(C)n(-c2ccccc2)c1=O	.	.	.	-16%[20.6 µM]	.	.
CN(C)C(=O)Oc1ccc(-c2nnco2)cc1	1%	10%	-12%	-5%	-5%	-3%
C=CC(C)=O	.	.	.	-10%	.	.
O=S(=O)(NCCO)c1cc[c]([Sb])cc1	.	.	.	-4%[9.22 µM]	.	.
COc1ccc(N2C(=O)/C(=C/c3cccs3)C(=O)NC2=S)cc1	1%	-15%	?	.	?	-8%
CC12CC[C@H]3[C@@H](CCC4(O)C[C@H](O)CCC34/C=N/NC(=O)c3ccccc3O)C1(O)CCC2C1=CC(=O)OC1 (some centres undefined)	7%	10%	27µM*	.	-13%	-8%
COc1ccc(N=Cc2c(O)n(C)c(=O)n(C)c2=O)cc1	4%	9%	13µM*	.	13%	3%
COc1ccc(N2C(=O)/C(=C/C=C/c3ccccc3[N+](=O)[O-])C(=O)NC2=S)cc1	-1%	-5%	24µM*	-7%	-1%	1%
C[C@@H]1O[C@@H](O[C@H]2C[C@@H](O)[C@]3(CO)[C@@H]4C(CC[C@]3(O)C2)[C@@]2(O)CC[C@H]([C@@H]3COC(=O)C3)[C@@]2(C)C[C@H]4O)[C@H](O)[C@H](O)[C@H]1O (some centres undefined)	-34%[46.1 µM]	.	.	.	.	-43%[46.1 µM]
CCCN1CCCC(c2cccc(O)c2)C1 (centres undefined)	.	.	.	7%	.	.
COc1ccc(CNC(=O)c2ccc(C(C)C)cc2)cc1	3.5µM*	11%	9.5µM*	13µM*	?	2.2µM*
Clc1ccc2sc(C3CCNCC3)nc2c1	?	2%	24µM*	.	?	?
CN(C)[C@@H]1C(=O)C(C(N)=O)=C(O)[C@]2(O)C(=O)C3=C(O)c4c(O)cccc4[C@](C)(O)[C@H]3C[C@@H]12	.	.	.	1%[9.22 µM]	.	.
NC1=NC([S][Hg][c]2ccc(N)cc2)c2ncn([C@@H]3O[C@H](CO)[C@@H](O)[C@@H]3O)c2N1 (some centres undefined)	.	.	.	-104%[9.22 µM]	.	.
COC(=O)c1ccc(CC(C(=O)c2ccccc2)N(C)C)cc1 (centres undefined)	?	13%	15µM*	.	?	?
